Laboratory results as given in PubChem BioAssay (NCATS).
Records with an inconclusive call do not appear. Values without a mark were called inactive. Calls follow the shape of the dose curve; as a rule, active = well fitted inhibition curve with a large enough effect; inconclusive = small, poorly fitted or top-dose-only effect; inactive = no such curve, though single readings can be large or run the other way.

assay: NS1 protein of Zika virus - qHTS assay to identify small molecule inhibitors in human HEK 293 cells (AID 1347053); conditions: HEK293 ZIKV MR766 infection, NS1 TR-FRET, 24 h; series mostly up to 46.1 µM; activity change, negative = inhibition: at the top concentration;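 also: plate controls were infected untreated cells for no effect and uninfected cells for full effect; nearly all actives have a fitted effect of over 55% in size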
Procedure, shortened: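 Read-out is a two-antibody TR-FRET for ZIKV NS1, normalized between uninfected cells and infected cells. Compound added 1 h before MR766 infection at MOI 0.5; human HEK 293 cells incubated 24 h, 37 C.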

| Structure (SMILES) | activity change, negative = inhibition |
| --- | --- |
| C[C@H]1O[C@@H](n2cc(F)c(=O)[nH]c2=O)[C@H](O)[C@H]1O | 1.39% |
| CNC(=O)c1c(-c2ccc(F)cc2)oc2cc(N(CCO)S(C)(=O)=O)c(C3CC3)cc12 | 7.24% |
| Cc1cc(C(C)Nc2ccccc2)c2nc(N3CCOCC3)cc(=O)n2c1 (configuration not stated) | -1.7% |
| Cc1nc2c([nH]1)CCN(C(=O)c1ccc(NC(=O)c3ccccc3-c3ccccc3)cc1)c1ccccc1-2 | 1.51% |
| Cc1c(C(=O)Nc2ccc(N3C[C@@H](C)O[C@@H](C)C3)nc2)cccc1-c1ccc(OC(F)(F)F)cc1 | 13% |
| CCCCOCCOc1nc(-c2ccc(C(=O)O)c(F)c2)sc1C | -10.1% |
| CC1CNc2c(cccc2S(=O)(=O)N[C@@H](CCCN=C(N)N)C(=O)N2CC[C@@H](C)C[C@@H]2C(=O)O)C1 (some centres not stated) | -3.05% |
